Test results reported in PubChem BioAssay AID1159580 (chemical genetic matrix, 2015).
In all, about 5,500 compounds went through this assay and about 2,000 (36%) were called active. About 18% were inconclusive and are not listed. No stated cut-off is given here; in the data, active means normalized growth mostly below about 0.91 (no sharp cut-off); inconclusive means no clear call, values can overlap the other calls; inactive means mostly above about 0.92. The list shows a part of the results.

Assay: chemical genetic growth profiling, strain panel (AID 1159580);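 further: tested at 20 µM; growth read once vehicle control cultures reached saturation at 30 °C; 1 = growth at the plate median or of vehicle wells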
Conditions: growth OD

Measured: normalized growth

O=C(O)/C=C/C=C/c1ccccc1
active: S. cerevisiae deletion strains, locus YJR066W, strain TOR1, stronger effect = lower value 0.162 | S. cerevisiae deletion strains, locus YKL009W, strain mrt4, stronger effect = lower value 0.784 | S. cerevisiae deletion strains, locus YKL068W, stronger effect = lower value 0.854 | S. cerevisiae deletion strains, locus YKL085W, strain MDH1 (second series), stronger effect = lower value 0.773 | S. cerevisiae deletion strains, locus YKL085W, strain MDH1, stronger effect = lower value 0.773 | S. cerevisiae deletion strains, locus YKL160W, strain elf1, stronger effect = lower value 0.831 | S. cerevisiae deletion strains, locus YKR001C, strain vps1, stronger effect = lower value 0.792 | S. cerevisiae deletion strains, locus YKR026C, strain gcn3, stronger effect = lower value 0.808 | S. cerevisiae deletion strains, locus YKR091W, strain srl3, stronger effect = lower value 0.83 | S. cerevisiae deletion strains, locus YLL001W, strain dnm1, stronger effect = lower value 0.782 | S. cerevisiae deletion strains, locus YLL026W, stronger effect = lower value 0.831 | S. cerevisiae deletion strains, locus YLL041C, strain sdh2, stronger effect = lower value 0.829 | S. cerevisiae deletion strains, locus YLR027C, strain aat2, stronger effect = lower value 0.827 | S. cerevisiae deletion strains, locus YLR113W, strain HOG1, stronger effect = lower value 0.26 | S. cerevisiae deletion strains, locus YLR221C, strain rsa3, stronger effect = lower value 0.778 | S. cerevisiae deletion strains, locus YLR258W, strain gsy2, stronger effect = lower value 0.817 | S. cerevisiae deletion strains, locus YLR262C, strain YPT6 (second series), stronger effect = lower value 0.518 | S. cerevisiae deletion strains, locus YLR320W, strain mms22, stronger effect = lower value 0.771 | S. cerevisiae deletion strains, locus YLR342W, strain FKS1, stronger effect = lower value 0.812 | S. cerevisiae deletion strains, locus YLR357W, strain rsc2, stronger effect = lower value 0.732 | S. cerevisiae deletion strains, locus YLR370C, strain arc18, stronger effect = lower value 0.813 | S. cerevisiae deletion strains, locus YLR384C, strain iki3, stronger effect = lower value 0.827 | S. cerevisiae deletion strains, locus YML120C, strain ndi1, stronger effect = lower value 0.822 | S. cerevisiae deletion strains, locus YML124C, strain tub3, stronger effect = lower value 0.917 | S. cerevisiae deletion strains, locus YMR058W, strain fet3, stronger effect = lower value 0.793 | S. cerevisiae deletion strains, locus YMR078C, strain ctf18, stronger effect = lower value 0.9 | S. cerevisiae deletion strains, locus YMR125W, strain sto1, stronger effect = lower value 0.857 | S. cerevisiae deletion strains, locus YMR129W, stronger effect = lower value 0.824 | S. cerevisiae deletion strains, locus YMR205C, strain PFK2, stronger effect = lower value 0.826 | S. cerevisiae deletion strains, locus YMR231W, strain pep5, stronger effect = lower value 0.835 | S. cerevisiae deletion strains, locus YNL071W, strain lat1, stronger effect = lower value 0.775 | S. cerevisiae deletion strains, locus YNL183C, strain NPR1, stronger effect = lower value 0.168 | S. cerevisiae deletion strains, locus YNL209W, strain ssb2, stronger effect = lower value 0.863 | S. cerevisiae deletion strains, locus YNL248C, strain rpa49, stronger effect = lower value 0.832 | S. cerevisiae deletion strains, locus YNL250W, strain rad50, stronger effect = lower value 0.823 | S. cerevisiae deletion strains, locus YNL271C, strain bni1, stronger effect = lower value 0.772 | S. cerevisiae deletion strains, locus YNL298W, strain CLA4, stronger effect = lower value 0.692 | S. cerevisiae deletion strains, locus YNL322C, strain KRE1 (second series), stronger effect = lower value 0.746 | S. cerevisiae deletion strains, locus YNR049C, strain mso1, stronger effect = lower value 0.771 | S. cerevisiae deletion strains, locus YOL147C, strain pex11, stronger effect = lower value 0.927 | S. cerevisiae deletion strains, locus YOR001W, strain rrp6, stronger effect = lower value 0.794 | S. cerevisiae deletion strains, locus YOR070C, strain gyp1, stronger effect = lower value 0.831 | S. cerevisiae deletion strains, locus YOR080W, strain dia2, stronger effect = lower value 0.835 | S. cerevisiae deletion strains, locus YOR083W, strain WHI5, stronger effect = lower value 0.808 | S. cerevisiae deletion strains, locus YOR106W, strain vam3, stronger effect = lower value 0.793 | S. cerevisiae deletion strains, locus YOR144C, strain elg1, stronger effect = lower value 0.926 | S. cerevisiae deletion strains, locus YOR231W, strain MKK1, stronger effect = lower value 0.27 | S. cerevisiae deletion strains, locus YOR265W, strain rbl2, stronger effect = lower value 0.836 | S. cerevisiae deletion strains, locus YOR270C, strain vph1, stronger effect = lower value 0.687 | S. cerevisiae deletion strains, locus YOR290C, strain snf2, stronger effect = lower value 0.737 | S. cerevisiae deletion strains, locus YPL051W, strain arl3, stronger effect = lower value 0.83 | S. cerevisiae deletion strains, locus YPL078C, strain atp4, stronger effect = lower value 0.771 | S. cerevisiae deletion strains, locus YPL106C, strain sse1, stronger effect = lower value 0.821 | S. cerevisiae deletion strains, locus YPL240C, strain hsp82, stronger effect = lower value 0.806 | S. cerevisiae deletion strains, locus YPL256C, strain CLN2, stronger effect = lower value 0.226 | S. cerevisiae deletion strains, locus YPR119W, strain clb2, stronger effect = lower value 0.922 | S. cerevisiae deletion strains, locus YPR141C, strain kar3, stronger effect = lower value 0.877 | S. cerevisiae deletion strains, locus YPR163C, strain tif3, stronger effect = lower value 0.908
inactive: S. cerevisiae deletion strains, locus YLR039C, strain RIC1, stronger effect = lower value 0.832 | S. cerevisiae deletion strains, locus YLR058C, strain SHM2, stronger effect = lower value 0.98 | S. cerevisiae deletion strains, locus YLR102C, strain apc9, stronger effect = lower value 0.932 | S. cerevisiae deletion strains, locus YLR262C, strain YPT6, stronger effect = lower value 0.886 | S. cerevisiae deletion strains, locus YLR268W, strain sec22, stronger effect = lower value 0.887 | S. cerevisiae deletion strains, locus YLR330W, strain CHS5, stronger effect = lower value 0.952 | S. cerevisiae deletion strains, locus YLR342W, strain FKS1 (second series), stronger effect = lower value 0.882 | S. cerevisiae deletion strains, locus YLR371W, strain rom2, stronger effect = lower value 0.913 | S. cerevisiae deletion strains, locus YLR418C, strain cdc73, stronger effect = lower value 0.859 | S. cerevisiae deletion strains, locus YML016C, strain PPZ1, stronger effect = lower value 0.994 | S. cerevisiae deletion strains, locus YML032C, strain rad52, stronger effect = lower value 0.908 | S. cerevisiae deletion strains, locus YMR223W, strain ubp8, stronger effect = lower value 0.934 | S. cerevisiae deletion strains, locus YMR307W, strain GAS1, stronger effect = lower value 0.924 | S. cerevisiae deletion strains, locus YNL067W, strain RPL9B, stronger effect = lower value 0.954 | S. cerevisiae deletion strains, locus YNL153C, strain GIM3, stronger effect = lower value 0.952 | S. cerevisiae deletion strains, locus YNL233W, strain BNI4, stronger effect = lower value 0.949 | S. cerevisiae deletion strains, locus YNL307C, strain MCK1, stronger effect = lower value 0.93 | S. cerevisiae deletion strains, locus YNL322C, strain KRE1, stronger effect = lower value 0.985 | S. cerevisiae deletion strains, locus YNR052C, strain pop2, stronger effect = lower value 0.925 | S. cerevisiae deletion strains, locus YOL006C, strain TOP1, stronger effect = lower value 1.11 | S. cerevisiae deletion strains, locus YOL012C, strain htz1 1.04 | S. cerevisiae deletion strains, locus YOR061W, strain CKA2, stronger effect = lower value 0.973 | S. cerevisiae deletion strains, locus YOR069W, strain VPS5, stronger effect = lower value 0.974 | S. cerevisiae deletion strains, locus YOR136W, strain idh2, stronger effect = lower value 0.938 | S. cerevisiae deletion strains, locus YOR184W, strain ser1, stronger effect = lower value 0.928 | S. cerevisiae deletion strains, locus YOR316C, strain cot1, stronger effect = lower value 0.932 | S. cerevisiae deletion strains, locus YPL055C, strain LGE1, stronger effect = lower value 0.965 | S. cerevisiae deletion strains, locus YPR167C, strain met16, stronger effect = lower value 0.926 | S. cerevisiae deletion strains, strain wtn01, stronger effect = lower value 0.926 | S. cerevisiae strains, strain wild type, stronger effect = lower value 0.976
